Hit rate of the full screen: of about 3,400 compounds, about 160 (4.7%) were called active.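 Rule for the calls: active = fitted curve reaches 30% activation at a concentration no higher than the top valid tested dose, luminescence rising; inconclusive = no clear call, values can overlap the other calls; inactive = signal moving opposite to the expected increase, plus the rest.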 The list is a sample of the results. Measured potencies and affinities stand elsewhere.
Test: TCF/LEF reporter activation in neural progenitors – cell-based, iPS-derived NPC, luciferase, Wnt3a, cherry-pick, dose response (AID 1053144);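 note: Wnt3a stimulus is conditioned medium from Wnt3a-transfected mouse L cells at 5% in well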
Conditions: Wnt3a EC25, 24 h; series mostly up to 26 µM

activation, inactive:
O=C(/C=C/c1ccc([N+](=O)[O-])cc1)Nc1cccnc1
COc1ccc(OC)c(NC(=O)CSc2nnc(C3CCCCC3)n2-c2ccccc2)c1
O=C(COc1ccc2ccccc2c1)N1CCCC1
O=C(OCC(=O)N1CCOCC1)c1ccc2ccccc2c1O
O=C(Nc1ccc(-c2cn3ccsc3n2)cc1)C1CC1
O=C(Nc1ccc(C(=O)c2ccccc2)cc1)c1ccccc1
O=c1c2cc(-c3ccccc3)sc2nc2n1CCC2
CCOC(=O)c1sc2nc(-c3cccnc3)ccc2c1N
CC(C)c1[nH]nc2c1C(C1C=CCCC1)C(C#N)=C(N)O2 (centres undefined)
COc1ccc2cc(CCNC(=O)c3ccco3)c(=O)[nH]c2c1
CCCNC(=O)c1oc2ccc3c(c2c1C)C(=O)CC(C)(C)O3
CCCNC(=O)c1cc(-c2ccc3c(c2)OCO3)on1
Cc1cccn2cc(-c3ccc(F)cc3)nc12
COc1cc2ccc(-c3ccc4ccccc4n3)cc2cc1OC
c1ccc(-c2ccc3ccccc3n2)cc1
Cc1occc1C(=O)NNC(=O)c1ccccc1F
CCCCNc1c(-c2ccc(-c3cccc(Cl)c3)cc2)nc2ccccn12
COc1ccc(C)cc1NC(=O)CSc1nnnn1Cc1ccccc1
COC(=O)c1cc2c(s1)-c1ccc(OC)cc1CC2
COCCNC(=O)c1cc2sc3ccccc3c2s1
CCC1CCC(NC(=O)Nc2cccc(OC)c2)CC1 (centres undefined)
Oc1ccc(-c2cnc3ccccc3n2)cc1
Cc1cc2ncc(-c3ccccc3)nc2cc1C
CCC(=O)n1nc(-c2ccc(Cl)cc2)nc1SC
CCCCC12CN3CCN(CC(C3)/C1=N\NC(=O)c1ccccc1N)C2
CN(C)c1cccc(-c2csc(N3CCC(C(N)=O)CC3)n2)c1
Cc1ccc(C(=O)COC(=O)c2cccc(O)c2)s1
Cn1cccc1C(=O)OCC(=O)c1ccc(Br)s1
CCOc1ccc(N2C(=O)CC(SCCN)C2=O)cc1 (centres undefined)
O=C(Nc1ccccc1)C1=C[C@@H](C2CC2)C[C@@H](OCc2ccc(CO)cc2)O1
O=C1c2ccccc2C(=O)C1c1ccnc2ccccc12
O=C1/C(=C/c2ccc(O)cc2)COc2ccccc21
O=C(Nc1nccs1)c1c(O)c2c([nH]c1=O)CCCC2
Cc1ccc2cc(NC(=O)c3ccccc3)ccc2n1
O=C(Nc1ccc2ccccc2c1)c1cccc(F)c1
COc1cccc(-c2nc(-c3ccccn3)no2)c1OC
CN(C(=O)c1cc2c(=O)n3ccccc3nc2n1C)C1CCCCC1
Brc1ccc(-c2noc(-c3ccccc3)n2)o1
Brc1ccc(-c2nc(-c3ccccc3)no2)o1
O=C(c1ccc(-c2ccccc2Cl)o1)N1CCCCCCC1
O=C(c1ccc(-c2cccc(Cl)c2Cl)o1)N1CCOCC1
CC(C)(C)c1ccc(OCc2ccc(C(=O)NCc3cccnc3)o2)cc1
O=c1ncn(-c2cccc(Cl)c2)c2ccccc12
O=C(Nc1nccs1)c1ccc(N2CCOCC2)c([N+](=O)[O-])c1
O=C(N/N=C/c1cccc(OCc2ccccc2)c1)c1cccs1
Cc1occc1C(=O)N/N=C/C(Br)=C\c1ccccc1
COc1ccc(CN2C(=O)C(C)S/C2=N/N=C/c2ccco2)cc1 (centres undefined)
CCCc1cc(C(=O)NC2CCCCC2)no1
CC(=O)Nc1nc2cc3c(cc2s1)OCCO3
O=C(Nc1nc2cc3c(cc2s1)OCCO3)c1cccs1
Cc1c(C(=O)Nc2ccc(Br)cc2)cnn1C
Nc1nc(N)nc(-c2cccc(Br)c2)n1
Cc1ccc(F)c(CNC(=O)C2(C)CCCN2C(=O)C(C)C)c1F (centres undefined)
O=C(Nc1cccc(-c2ccc(N3CCOCC3)nn2)c1)c1ccc([N+](=O)[O-])cc1
Cc1ccc(C(=O)Nc2cccc(-c3ccc(N4CCOCC4)nn3)c2)cc1
N/C(=N\OC(=O)c1ccc(Cl)cc1Cl)c1cccnc1
COc1ccc(C(=O)Nc2cccc(C)c2)cc1
CN(C)Cc1c(C(=O)Nc2ccccc2)[nH]c2ccccc12
CC1CCN(C(=O)CNC(=O)c2ccc(Br)o2)CC1
COc1cccc(/C=C/c2ccccn2)c1O
COc1ccccc1NC(=O)COc1ccccc1C(=O)c1cnn(-c2ccccc2)c1
O=C(c1cnn(-c2cccc(F)c2)c1)c1ccccc1O
CC(O)C(NS(=O)(=O)c1ccc(Cl)cc1)C(=O)OCCOc1ccc(F)cc1 (centres undefined)
Cc1cnc(NC(=O)c2sc(Nc3ccccc3)nc2N)o1
CC(C)NC(=O)N(C)C[C@H]1Oc2ccc(NC(=O)Nc3ccccc3)cc2C(=O)N([C@H](C)CO)C[C@@H]1C
COc1cccc(CSc2nc3ccccc3[nH]2)c1
COc1cc2sc3cc(NCc4ccc(C)o4)ccc3c(=O)c2cc1OC
CCOC(=O)C1=C(Nc2ccc(OC)cc2)OCC1=O
COc1ccc(Nc2n[nH]c(C)c2[N+](=O)[O-])cc1
CCOc1ccc(C(=O)N(CC(=O)Nc2cccc(C)c2C)CC2CCCO2)cc1OC (centres undefined)
COc1ccc(-c2nnc(-c3cccnc3)o2)cc1
COc1ccc(S(=O)(=O)N2CCOCC2)cc1NC(=O)c1ccc2c(c1)OCCO2
C#CCOC(=O)CCCC(=O)Nc1ccccc1OC
C=CCn1c(C)nc2c(sc3nc4c(cc32)COC(C)(C)C4)c1=O
COc1cc(/C=N/Nc2ccc(C(F)(F)F)cn2)ccc1O
CCOc1ccc(/C=N/NC(=O)Cn2ccnc2C)cc1
O=C1NC(c2ccccc2Cl)=N/C1=C/c1ccco1
c1ccc(-c2cn(CC3CCCCC3)nn2)cc1
O=c1oc(CCCO)cc2ccc(C#Cc3ccsc3)cc12
COc1cc(C#Cc2ccc3cc(CCO)oc(=O)c3c2)cc(OC)c1
CCOC(=O)C1(Cc2cccc(OC)c2)CCCN(C(=O)c2ccccc2C)C1 (centres undefined)
Brc1ccsc1/C=N/Nc1ccccc1
Cc1cccc(C(=O)c2c(N)sc3c2CCCC3)c1
CC(=O)Nc1ccc(NC(=O)CN(c2ccccc2Cl)S(C)(=O)=O)cc1
CC(C)OC(=O)c1ccc2nc3ccccc3nc2c1
O=C(c1ccccc1)c1ccc(-c2ccc(O)cc2)cc1
Cc1nc(C)c(-c2csc(Nc3cccc(O)c3)n2)s1
O=C(Nc1nc2ccccc2[nH]1)c1cccc(Cl)c1
COc1cccc(NC(=O)c2cccc(Cl)c2)c1
O=C(CSc1nncs1)NCCCc1ccccc1
Cc1nc(-c2ccc(NC(=O)c3ccccc3Br)cc2)cs1
CC1=CC(=C2C(=O)c3ccccc3C2=O)C=C(C)N1Cc1ccco1
CCCC(=O)Nc1sc(C(=O)Nc2cccc(N)c2)c(C)c1C(=O)OC
COC(=O)c1c(NC(C)=O)sc(C(=O)Nc2ccccc2F)c1C
CCCc1nc2oc3c(NCC(C)O)ncnc3c2c2c1CCCC2 (centres undefined)
Cc1ccsc1C(=O)OCC(=O)c1ccc[nH]1
Cc1ccsc1C(=O)OCC(=O)N(C)C1CCCCC1
Cc1ccnc(NC(=O)C2COc3ccccc3O2)c1 (centres undefined)
CC(=Nc1ccc(C)cc1)c1sc2ccccc2c1O
CC(=Nc1ccccc1O)c1sc2ccccc2c1O
CCCC(=O)Nc1ccc(C#Cc2ccccc2)cc1
O=C(NN1C(=O)C2C3c4ccccc4C(c4ccccc43)C2C1=O)C1CC1 (centres undefined)
O=C(O)CC(CN1C(=O)c2ccccc2C1=O)c1ccccc1 (centres undefined)
c1ccc(-c2noc(C3CCCCC3)n2)nc1
CCc1ccc(NC2=CC(=O)C(=O)c3ccccc32)cc1
Nc1ccc2c(c1)C(=O)c1ccccc1C2=O
CC(C)NC(=O)c1cc(-c2ccc3c(c2)OCO3)on1
Cc1ccc(S(=O)(=O)N2CCN(C(=O)Cn3c(=O)cnc4ccccc43)CC2)c(C)c1
COc1ccccc1CN(C)C(=O)C1COc2ccccc2O1 (centres undefined)
Cc1ccc(/C=C/C(=O)Nc2cc(C)on2)cc1
CCCC(=O)Nc1ccc(C(=O)COC(=O)C2CC2C)cc1 (centres undefined)
CC(=O)Nc1ccc(C(=O)COC(=O)C2CC2)c(F)c1
Cc1ccc(OCC(=O)O/N=C(\N)c2ccccn2)cc1C
COc1ccc2nc(Nc3ccccc3OC)sc2c1
COc1ccccc1-c1nc(COc2ccc(Cl)cc2Cl)no1
Cc1cc(Cl)ccc1OCc1nnc(-c2ccccc2C)o1
CCOc1ccc(NC2c3ccccc3C(=O)N2c2ccc(Cl)cn2)cc1 (centres undefined)
O=C(CN1C(=O)CCC1=O)Nc1nc(-c2ccc3ccccc3c2)cs1
CCN(CC)S(=O)(=O)c1ccc(O)c(NC(=O)COc2ccc(S(=O)(=O)N3CCOCC3)cc2)c1
O=C1NC(=Nc2ccccc2)S/C1=C/c1cccs1
Cc1ccc(N/C=C2/Sc3ccccc3NC2=O)cc1
COC(=O)[C@@H](Cc1c[nH]c2ccccc12)NC(=O)c1ccc2c(c1)OCO2
CCCCNC(=O)C1CC(c2cccc(F)c2)=NO1 (centres undefined)
COc1ccc(CNC(=O)C(=O)NCC(c2ccco2)N2CCOCC2)cc1 (centres undefined)

From PubChem BioAssay AID1053144 (Broad Institute, 2014)
